Reference: paper PMC5700166

What was measured:
Experiment in all cases: protein-binding microarray (PBM); PBM: ~300 nM protein, 6 mM HEPES pH 7.8, 80 mM KCl, 0.5 mM EDTA, 0.5 mM EGTA, 6% glycerol, 35 ng/ul poly-dIdC, 1% milk, 1 h, room temperature; Ap Aiptasia and Nv Nematostella (sea anemones) / Co Capsaspora / Aq Amphimedon (sponge) / Dm Drosophila / Hu human; RHD is the Rel homology domain; high values mean tight binding
Details in all cases: dsDNA, one strand shown
GST-Ap-NF-kB RHD = target: T1, GST-Ap-NF-kB RHD (Exaiptasia pallida (Aiptasia), UniProt A0A913YAJ5 2-422)
T1 sequence: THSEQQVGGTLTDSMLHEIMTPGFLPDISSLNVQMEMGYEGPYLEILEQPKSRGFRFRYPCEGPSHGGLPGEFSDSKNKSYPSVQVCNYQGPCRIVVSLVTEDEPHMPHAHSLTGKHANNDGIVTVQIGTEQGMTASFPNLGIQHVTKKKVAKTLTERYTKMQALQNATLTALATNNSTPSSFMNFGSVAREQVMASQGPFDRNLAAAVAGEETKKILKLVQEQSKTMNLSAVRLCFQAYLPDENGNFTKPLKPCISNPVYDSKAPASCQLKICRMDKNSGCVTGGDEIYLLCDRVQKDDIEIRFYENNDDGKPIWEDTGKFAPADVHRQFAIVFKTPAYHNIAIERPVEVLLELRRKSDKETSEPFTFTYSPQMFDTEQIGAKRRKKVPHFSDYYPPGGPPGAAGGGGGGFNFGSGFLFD

[1] = target: T2, GST-Nv-NF-kB (Cys allele) (Nematostella vectensis, UniProt E5G601 2-411)
T2 sequence: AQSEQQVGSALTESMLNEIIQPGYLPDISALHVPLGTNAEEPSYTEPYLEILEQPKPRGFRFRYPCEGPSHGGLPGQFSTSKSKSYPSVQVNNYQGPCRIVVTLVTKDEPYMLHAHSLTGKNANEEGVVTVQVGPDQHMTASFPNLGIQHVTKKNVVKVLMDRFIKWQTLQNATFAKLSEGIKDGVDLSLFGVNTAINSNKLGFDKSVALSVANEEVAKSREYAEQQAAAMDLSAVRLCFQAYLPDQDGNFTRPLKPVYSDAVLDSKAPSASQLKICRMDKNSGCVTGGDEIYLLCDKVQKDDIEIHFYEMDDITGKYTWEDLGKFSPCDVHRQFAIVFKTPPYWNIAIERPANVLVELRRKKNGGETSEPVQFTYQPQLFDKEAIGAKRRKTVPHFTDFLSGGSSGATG

GST-Co-NF-kB = target: T3, GST-Co-NF-kB (Capsaspora owczarzaki, UniProt F1ARL5 200-546)
T3 sequence: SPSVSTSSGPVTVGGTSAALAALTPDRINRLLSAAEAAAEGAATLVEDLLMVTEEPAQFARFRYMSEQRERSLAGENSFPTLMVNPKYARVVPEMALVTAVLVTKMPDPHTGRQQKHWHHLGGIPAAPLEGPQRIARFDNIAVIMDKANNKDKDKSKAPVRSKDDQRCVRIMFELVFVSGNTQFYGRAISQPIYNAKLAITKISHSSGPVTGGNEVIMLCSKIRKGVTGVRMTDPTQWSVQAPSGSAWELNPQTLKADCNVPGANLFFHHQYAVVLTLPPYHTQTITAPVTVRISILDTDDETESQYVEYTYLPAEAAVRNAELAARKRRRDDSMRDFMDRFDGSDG

GST-Dm-Relish = target: T4, GST-Dm-Relish (Drosophila melanogaster, UniProt Q94527 99-473)
T4 sequence: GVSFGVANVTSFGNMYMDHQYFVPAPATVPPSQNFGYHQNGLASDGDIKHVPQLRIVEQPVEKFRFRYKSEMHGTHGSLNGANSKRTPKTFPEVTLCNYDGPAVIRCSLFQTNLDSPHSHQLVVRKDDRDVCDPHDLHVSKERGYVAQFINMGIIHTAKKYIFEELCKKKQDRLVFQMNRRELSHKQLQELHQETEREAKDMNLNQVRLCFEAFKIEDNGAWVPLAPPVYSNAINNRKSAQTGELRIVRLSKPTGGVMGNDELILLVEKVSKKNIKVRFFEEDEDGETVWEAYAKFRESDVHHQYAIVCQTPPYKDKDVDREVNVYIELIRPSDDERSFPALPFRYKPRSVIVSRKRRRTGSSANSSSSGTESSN

GST-Aq-NF-kB = target: T5, GST-Aq-NF-kB (Amphimedon queenslandica, UniProt A9Y5G7 2-389)
T5 sequence: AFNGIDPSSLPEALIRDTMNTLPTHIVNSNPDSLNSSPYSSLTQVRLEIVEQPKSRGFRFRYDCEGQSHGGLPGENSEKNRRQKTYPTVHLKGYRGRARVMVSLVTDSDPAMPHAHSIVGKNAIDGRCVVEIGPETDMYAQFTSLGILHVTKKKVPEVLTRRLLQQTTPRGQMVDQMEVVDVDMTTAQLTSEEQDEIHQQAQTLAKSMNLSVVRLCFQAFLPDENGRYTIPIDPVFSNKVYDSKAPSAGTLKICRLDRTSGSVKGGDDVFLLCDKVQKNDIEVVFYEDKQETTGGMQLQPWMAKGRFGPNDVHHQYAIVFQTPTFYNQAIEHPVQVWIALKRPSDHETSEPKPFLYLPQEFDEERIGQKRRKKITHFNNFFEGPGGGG

Row | Sequence | binding signal (GST-Ap-NF-kB RHD) [z-score] | binding signal [1] [z-score] | binding signal (GST-Co-NF-kB) [z-score] | binding signal (GST-Dm-Relish) [z-score] | binding signal (GST-Aq-NF-kB) [z-score]
1 | CCGATTAACATCAGGGATTCCCATGATGTTAATCGGGTCTTGATTCGCTTGACGCTGCTG | 4.88 | 4.61 | 2.91 | 10 | 6.04
2 | CCGATTAACATCAAATATACCCATGATGTTAATCGGGTCTTGATTCGCTTGACGCTGCTG | 2.13 | 2.41 | 1.8 | 2.31 | 2.52
3 | CCGATTAACATCAGGGGCGGGAATGATGTTAATCGGGTCTTGATTCGCTTGACGCTGCTG | 2.87 | 3.85 | 3.85 | 2.49 | 4.18
4 | CCGATTAACATCAAGCATCCCCCTGATGTTAATCGGGTCTTGATTCGCTTGACGCTGCTG | 4.92 | 5.03 | 4.28 | 3.89 | 4.87
5 | CCGATTAACATCATCTCCCCCCATGATGTTAATCGGGTCTTGATTCGCTTGACGCTGCTG | 4.75 | 2.53 | 8 | 2.29 | 4.57
6 | CCGATTAACATCAGTTCCCCCCATGATGTTAATCGGGTCTTGATTCGCTTGACGCTGCTG | 6.36 | 4.32 | 8.97 | 3.62 | 3.91
7 | CCGATTAACATCAGGGGTTACCCTGATGTTAATCGGGTCTTGATTCGCTTGACGCTGCTG | 6.28 | 5.58 | 4.23 | 8.84 | 7.71
8 | CCGATTAACATCAGGGAACTACATGATGTTAATCGGGTCTTGATTCGCTTGACGCTGCTG | 1.52 | 1.1 | 1.62 | 8.31 | 2.44
9 | CCGATTAACATCAATTCCCAAGGTGATGTTAATCGGGTCTTGATTCGCTTGACGCTGCTG | 1.3 | 1.9 | 2.02 | 1.17 | 1.55
10 | CCGATTAACATCAGGCCCCCCCCTGATGTTAATCGGGTCTTGATTCGCTTGACGCTGCTG | 5.7 | 4.06 | 3.96 | 6.13 | 5.74
11 | CCGATTAACATCAGCCCCCCCCATGATGTTAATCGGGTCTTGATTCGCTTGACGCTGCTG | 4.34 | 2.9 | 5.27 | 4.42 | 4.51
12 | CCGATTAACATCAGGGAACTCCATGATGTTAATCGGGTCTTGATTCGCTTGACGCTGCTG | 2.66 | 2.2 | 1.5 | 6.21 | 3.71
13 | CCGATTAACATCAGGGGAGAAAATGATGTTAATCGGGTCTTGATTCGCTTGACGCTGCTG | 4.25 | 5.5 | 8.56 | 2.26 | 3.89
14 | CCGATTAACATCACGGGTTTCCCTGATGTTAATCGGGTCTTGATTCGCTTGACGCTGCTG | 3.92 | 4.58 | 4.46 | 7.38 | 5.5
